Coupling enz = qHTS Assay for Inhibitors of Fructose-1,6-bisphosphate Aldolase from Giardia Lamblia: Coupling assay counterscreen. AID 2472, 2010. hit rate 0.67% among 290,000. activity change, negative = inhibition, % at 58.2 µM, hits read low. coupling enzyme system counterscreen, AmpLite Red fluorescence; in the data active = activity change below about -30%
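First, compound is pin-transferred into glyceraldehyde-3-phosphate coupling-enzyme reagent at 57.5 uM final and held 10 min at RT. Next, substrate, coupling system and AmpLite Red are added. After 20 min RT, fluorescence (525/598 nm) is read.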
TSHR antagonist = Antagonists of the Thyroid Stimulating Hormone Receptor: HTS campaign; Thyrotropin receptor (Homo sapiens), P16473; TSHR-expressing cells, TSH-stimulated cAMP HTRF, 2 h; hits give low values; activity change, negative = inhibition, % at 11.5 µM; hit rate 0.2% among 330,000; AID 504810, 2011;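 active = activity change below a set negative limit, meaning inhibition stronger than a set level, cut at about -70% in these data; inconclusive = activity change between two set negative limits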
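Inhibition of cAMP made by TSHR-expressing cells under TSH stimulation (4nM final, EC80; 2 h, 37 deg C) is quantified with a one-step lysis HTRF kit, anti-cAMP cryptate versus cAMP-d2.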
VP16 counter = VP16 counterscreen qHTS for inhibitors of ROR gamma transcriptional activity. Drosophila S2 Gal4-VP16 UAS-luciferase, luminescence, 20 h. Potency, µM (titrated, usually from 53.6 µM), for the others: top-dose activity, negative = inhibition, most hits filed as inhibitors. hit rate 3.5% among 310,000;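 note: Gal4-VP16 expression switched on by copper sulfate through the metallothionein promoter; potency is the fitted concentration of half-maximal effect; nearly all actives have a fitted effect of over 50% in size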
ELG1 repair inh = qHTS screen for small molecules that inhibit ELG1-dependent DNA repair in human embryonic kidney (HEK293T) cells expressing luciferase-tagged ELG1 | HEK293T ELG1-luciferase reporter, luminescence, 16 h; DNA damage induced by 5-fluorouridine | Potency, µM (doses to about 46.1 µM), without a hit: top-dose activity change, negative = inhibition, actives largely listed as inhibitors | hit rate 2.3% among 330,000 | AID 504467, 2011; note: potency is the fitted concentration of half-maximal effect; nearly all actives have a fitted effect of over 55% in size
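Reporter activity after DNA damage by 5-fluorouridine is monitored. Compound-treated cells incubate 16 hr at 37 °C, then ONE-Glo is added for 30 min before luminescence reading.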
RORg inh = qHTS for inhibitors of ROR gamma transcriptional activity; Potency, µM (top dose mostly 53.6 µM), for inactives: at the top dose activity change, negative = inhibition, usual class: inhibitors; Nuclear receptor ROR-gamma (Mus musculus), P51450; Drosophila S2 Gal4-RORgamma UAS-luciferase reporter, 20 h; hit rate 5.4% among 310,000; note: potency is the fitted concentration of half-maximal effect; nearly all actives have a fitted effect of over 60% in size
Target sequence (P51450 whole entry, looked up, the tested form may be a part): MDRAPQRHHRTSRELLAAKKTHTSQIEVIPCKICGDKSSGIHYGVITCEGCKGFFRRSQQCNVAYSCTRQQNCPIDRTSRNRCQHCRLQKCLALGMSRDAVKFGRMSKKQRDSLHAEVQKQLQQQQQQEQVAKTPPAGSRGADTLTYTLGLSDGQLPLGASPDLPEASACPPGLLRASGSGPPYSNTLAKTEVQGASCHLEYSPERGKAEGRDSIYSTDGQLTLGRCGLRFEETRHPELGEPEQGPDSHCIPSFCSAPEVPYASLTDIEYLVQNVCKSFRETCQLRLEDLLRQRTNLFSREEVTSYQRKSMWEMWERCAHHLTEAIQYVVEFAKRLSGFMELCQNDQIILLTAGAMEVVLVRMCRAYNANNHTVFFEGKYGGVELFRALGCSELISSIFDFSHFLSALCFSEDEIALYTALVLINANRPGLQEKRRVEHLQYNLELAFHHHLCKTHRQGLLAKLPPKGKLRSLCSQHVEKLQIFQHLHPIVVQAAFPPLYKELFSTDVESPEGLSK
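Read-out: Photinus luciferase luminescence; inhibitors lower reporter signal. Insect Schneider cells with Gal4-ROR gamma fusion under metallothionein promoter, UAS reporter; 700 uM final copper sulfate induction, 20 hr, ambient temperature.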
* hit, by the source's call; ? = inconclusive; nt = no result given; [ ] = dose if it differs, or a comment. Only some compounds are listed: those with a hit (about 8% of all), similar ones and a draw of the others. Unless noted, calls come from the whole dose curve; as a rule, active = well fitted curve in the direction sought with a large enough effect; inconclusive = small, poorly fitted or top-dose-only effect, or another doubt; inactive = no such curve, though single readings can be large; an effect the other way counts as inactive or inconclusive. % is set by controls: 0 for no effect and ±100 for the full control effect.

SMILES	Coupling enz	TSHR antagonist	VP16 counter	ELG1 repair inh	RORg inh
CCOc1cc(NC(=S)NCC2CCCO2)c(OCC)cc1NC(=O)CC (stereo unspecified)	2	1	-7%	-10%	-20%
C=CCN(CC(=O)NC1CCCC1)C(=O)C(=O)Nc1ccc2c(c1)OCCO2	-1	6	-3%	1%	-14%
CC(C)CN(C(=O)COC(=O)c1nc(Cl)ccc1Cl)c1c(N)n(Cc2ccccc2)c(=O)[nH]c1=O	nt	-1	5%	1%	5%
Cc1cc(NC(=O)C(C)SCC(=O)OCc2c(Cl)cccc2Cl)no1 (stereo unspecified)	1	-12	-27%	-10%	?
COc1ccc(NC(=O)Nc2cccc3c2O[C@H](CN(C)C(=O)Nc2ccc(OC)cc2)[C@@H](C)CN([C@H](C)CO)C3=O)cc1	nt	-16	nt	9.2µM*	nt
Fc1cccc(NC(=S)Nc2cccc3ccccc23)c1	nt	-12	-3%	?	29%
Cc1nc2ccccn2c1C(=O)N=Nc1c(O)n(CCC(C)C)c2ccccc12	-3	0	1%	9.2µM*	-7%
C#CC[N+](C)(C)CCCCCCCCCC	5	2	-3%	?	?
O=C(NNC(=S)NC(=O)c1ccc(F)cc1)c1cccnc1	-16	11	?	-16%	?
O=C1N[C@@H](Cc2c[nH]c3ccccc23)COC(=O)[C@@H](Cc2ccc(F)cc2)CC/C=C/C[C@@H]1CC(=O)N(CCO)Cc1ccccc1	nt	-19	nt	21µM*	nt
CCOC(=O)CSC1=C(C#N)C(c2ccc(F)cc2)C(C(C)=O)=C(C)N1 (stereo unspecified)	-39*	4	?	2%	?
CCN(CC)C(CNC(=O)c1cc(=O)[nH]c2ccccc12)c1ccccc1Cl (stereo unspecified)	1	0	4%	0%	-7%
C=CCn1c(-c2ccc(Cl)cc2)cnc1SC(C)C(N)=O (stereo unspecified)	-1	-8	?	8%	7.9µM*
c1ccc(-c2nc(NCc3cccnc3)c3oc4ccccc4c3n2)cc1	-1	6	1%	23µM*	-2%
Nc1cc2nsnc2cc1Br	-32*	-12	-10%	-2%	13µM*
Cc1cccc(N2C(=O)C(Cc3ccccc3)NC2=S)c1 (stereo unspecified)	2	7	?	4%	?
COc1ccc(C(=O)CC(=O)C(=O)Nc2ccc(Cl)cc2)cc1	1	8	13µM*	?	7.1µM*
CCOc1ccccc1N1CC(O)=C(c2nc3ccccc3s2)C1=N	-12	-4	nt	16µM*	-18%[0.365 µM]
CN1CCN(c2ccccc2NC(=O)c2cccc(OCc3ccccc3)c2)CC1	0	-9	-30%	21µM*	?
CCN(Cc1ccccc1)S(=O)(=O)c1ccc(C(=O)N2CCN(c3nc4ccccc4s3)CC2)cc1	6	0	22µM*	12µM*	?
CC(C)[C@@H](CO)NC(=O)c1ccc2c3n(nc2c1)-c1ccccc1CO3	-1	9	?	?	?
COc1ccc(/C=N/NC(=O)c2cccnc2)cc1CSc1nc2ccccc2s1	-3	-17	20µM*	7.3µM*	?
S=C(NCCN1CCOCC1)Nc1cccc2ccccc12	2	0	?	10%	?

Source: PubChem (National Center for Advancing Translational Sciences (NCATS))
